A selection: hits, their analogues and other compounds. The true share with any hit is near 3.4%.
MITF inh – human MITF inhibition, primary screen. AID 1259374. O75030. inhibition, % at 2.6 µM. AlphaScreen MITF homodimerization, bead proximity signal. 0.91% of 650,000 active; in the data active means inhibition above about 50%;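 further: 0% = vehicle wells with protein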
FBW7 act – human FBW7 E3 ligase activation, primary screen; AlphaScreen FBW7–phospho-cyclin E peptide binding, activator screen; 0.13% of 650,000 active; normalized activity (activation), % at 26.1 µM; AID 1259310; in the data active means normalized activity above about 1.9%;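 further: purified mutant Fbw7 with reduced substrate affinity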
Target sequence (Q969H0 whole entry, looked up): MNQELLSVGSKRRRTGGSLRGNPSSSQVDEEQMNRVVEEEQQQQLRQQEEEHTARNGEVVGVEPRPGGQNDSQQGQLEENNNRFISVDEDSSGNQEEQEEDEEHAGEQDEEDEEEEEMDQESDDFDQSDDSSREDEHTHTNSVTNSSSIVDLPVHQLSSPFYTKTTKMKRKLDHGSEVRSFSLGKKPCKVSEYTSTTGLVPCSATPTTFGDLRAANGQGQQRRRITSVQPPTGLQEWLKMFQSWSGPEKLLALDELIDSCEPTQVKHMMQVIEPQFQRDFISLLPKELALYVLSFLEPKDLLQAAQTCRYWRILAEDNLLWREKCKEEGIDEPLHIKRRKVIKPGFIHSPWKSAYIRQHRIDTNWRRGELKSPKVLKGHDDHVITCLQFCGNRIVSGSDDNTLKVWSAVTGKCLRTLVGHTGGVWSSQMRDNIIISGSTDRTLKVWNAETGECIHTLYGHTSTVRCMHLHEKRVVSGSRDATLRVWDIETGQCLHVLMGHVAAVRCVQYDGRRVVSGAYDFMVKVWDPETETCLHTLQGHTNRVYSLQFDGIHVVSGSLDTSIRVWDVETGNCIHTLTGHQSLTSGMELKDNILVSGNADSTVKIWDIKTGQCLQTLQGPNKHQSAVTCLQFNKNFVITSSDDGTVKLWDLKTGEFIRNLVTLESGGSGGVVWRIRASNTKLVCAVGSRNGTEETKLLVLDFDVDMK
GPR151 ag – activators of human GPR151. Q8TDV0. PathHunter beta-arrestin GPR151 cells, luminescence. activation, % at 11.2 µM. 1% of 650,000 active. AID 1508602; in the data active means activation above about 4.9%;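 further: 0% = median of compound wells and 100% = cells with positive control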
TEAD-YAP block – TEAD-YAP interaction inhibition. HEK-TIYL cells, TEAD-Gal4/YAP UAS-luciferase luminescence. inhibition, % at 9.12 µM. 1.4% of 640,000 active; in the data active means inhibition above about 32%;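 further: 0% = median of test compound wells and 100% = reference inhibitor wells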
* hit, by the source's call.

SMILES	MITF inh	FBW7 act	GPR151 ag	TEAD-YAP block
C=CS(=O)(=O)c1ccc(C(C)(C)C)cc1	19	0	3	68*
Cc1cc(N2CCCC2)nc(Nc2ccc(NS(=O)(=O)c3ccc(F)cc3)cc2)n1	0	0	0	57*
COc1cc(C2Nc3ccccc3NC3=C2C(=O)CC(c2ccccc2Cl)C3)ccc1O (stereo not drawn)	5	0	-1	51*
COCCCNC(=O)c1cnn2c(C)c(Cc3ccc(C)cc3)c(C)nc12	8	0	0	40*
CCCc1ccc(Oc2c(C(F)(F)F)oc3cc(O)ccc3c2=O)cc1	9	1	-1	65*
COc1ccc2c(COC(=O)[C@H](C)NS(=O)(=O)c3ccccc3F)cc(=O)oc2c1	-6	0	0	5
CC1CCN(Cc2cc(Br)c3cccnc3c2O)CC1	69*	-1	0	47*
COc1ccccc1CNC(=O)CS(=O)Cc1nc(-c2ccccc2C)oc1C (stereo not drawn)	26	2.6*	-1	-4
CCc1cccc(NC(=O)C2CCN(c3nccc(C)n3)CC2)c1	-9	0	-1	5
COc1ccc(C2=C3C(=O)C(=O)N(CC(C)C)C34C(O)(O)c3ccccc3C4(O)O2)cc1 (stereo not drawn)	13	0	-1	2
c1ccc(-c2nc3c(c(N4CCOCC4)n2)CNCC3)nc1	12	0	3	6
Cc1ccc(NC(=O)/C=C/c2ccco2)nc1	3	0	-1	24
CC(=O)NC(c1cccs1)c1ccc2cccnc2c1O (stereo not drawn)	70*	0	-2	92*
c1coc(-c2nc3ccccn3c2Nc2ccc3c(c2)OCCO3)c1	-4	0	-2	41*
COc1ccc2nc(NC(=O)c3nn(C)cc3C)sc2c1	-3	3.6*	-9	-19
O=C(O)CCC(=O)N1N=C(c2ccccc2)CC1c1ccccc1 (stereo not drawn)	13	1.9*	0	-7
O=C(c1ccc(CS(=O)c2ccccc2)o1)N1CCN(c2ccccc2)CC1 (stereo not drawn)	10	0	1	42*
CC(=O)NC(c1ccco1)c1ccc2cccnc2c1O (stereo not drawn)	77*	-2	0	44*
COc1ccc(C(=O)COC(=O)c2cc(=O)c3ccccc3o2)c(OC)c1	0	0	2	-4
C=CCn1c(=O)c2c(nc3n(-c4ccc(Cl)cc4)c(C)c(C)n23)n(C)c1=O	12	0	-1	11
Cc1c(C#N)c(O)n(CCO)c(=O)c1N=Nc1ccccc1C(=O)O	16	0	-1	12
O=C(N/N=C/c1ccccc1O)c1ccc(NC(=O)c2ccccc2)cc1	12	0	0	-21
CN1/C(=C2/SC(=Nc3ccc(C4CCCCC4)cc3)N(c3ccccc3)C2=O)Sc2ccccc21	-1	0	0	5
CC(=O)NC(CCS(C)(=O)=O)C(=O)Nc1ccc(-c2nc3ccc(C)cc3s2)cc1 (stereo not drawn)	-11	0	0	21
CCc1cc(-c2onc(C)c2-c2ccc(OC)cc2)c(O)cc1OC	16	0	0	45*
SMILES	MITF inh	FBW7 act	GPR151 ag	TEAD-YAP block
COc1cc(/C=C(/C#N)C(=O)Nc2ccc(O)cc2)cc(I)c1O	-7	0	0	50*
O=C(/C=C/c1ccco1)NC(=S)NCc1cccnc1	28	1	0	47*
COc1ccc(Nc2c(-c3ccccc3)c(=O)c2=O)cc1	-2	0	1	60*
O=C(Nc1ccc(-c2cccc(F)c2)cc1)C1CCCN(C(=O)c2cscn2)C1 (stereo not drawn)	15	0	-2	-33
CC(C)CC(NC(N)=O)C(=O)NCCc1ccc(Cl)cc1Cl (stereo not drawn)	-10	0	0	-2
N#Cc1cc2c(nc1SC1CC(=O)N(c3ccccc3)C1=O)CCC2 (stereo not drawn)	-9	0	1	39*
COC1C(O)CC(OC2CC(Oc3cc4cc5c(c(O)c4c(O)c3C)C(=O)[C@@H](OC3CC(OC4CC(OC6CC(C)(O)C(C)C(C)O6)C(O)C(C)O4)C(O)C(C)O3)[C@H]([C@H](OC)C(=O)[C@@H](O)[C@@H](C)O)C5)OC(C)C2OC(C)=O)OC1C (stereo partly drawn)	3	0	-1	96*
O=C(O)C1C2CC=CC2c2cc(Oc3ccccc3)cc3c2N1CC1CC=CC31 (stereo not drawn)	0	2.3*	0	-2
c1ccc(COC2CCCN(Cc3nc(-c4cccs4)no3)C2)nc1 (stereo not drawn)	-9	0	0	5
CC(NC(=O)c1ccncc1)c1nc(-c2ccncc2)n[nH]1 (stereo not drawn)	7	1	0	6
CNC(=S)NCCCNc1nc2cc(C)c(C)cc2cc1C#N	-11	0	0	-12
O=C(Nc1nncs1)c1cc(-c2ccccc2Cl)nc2ccccc12	13	0	1	-3
CCOC(=O)c1c(C)c(C(=O)Nc2cc(C)ccc2OC)c(C)n1CC	3	0	1	41*
Cc1ccc(-c2csc(NC(=O)c3ccc(S(=O)(=O)N4CCc5ccccc5C4)cc3)n2)o1	-10	0	2	45*
CC(=O)Oc1ccc(N(C(C)=O)S(=O)(=O)c2ccccc2)cc1Cl	-11	0	-1	0
Cc1c(NS(=O)(=O)c2ccc([N+](=O)[O-])cc2)c(=O)n(-c2ccccc2)n1C	13	2.0*	0	-4
Cc1ccc(C(=O)Nc2ccc(N3CCC(NCc4ccccn4)CC3)cc2)c(C)c1	12	-1	0	9
Cc1nc2ccc(Cc3ccc4nc(/C=C/c5ccc([N+](=O)[O-])cc5)oc(=O)c4c3)cc2c(=O)o1	-4	0	1	1
Cc1cnc(Nc2ccc3ncccc3c2)nc1NCc1cccc(C(F)(F)F)c1	7	0	5	53*
Cc1cc(Nc2nc3ccccc3n3c(C)nnc23)ccc1Br	-2	0	3	-2
c1ccc(-c2cn3c4c(nnc3n2)CCCC4)cc1	18	0	-1	44*
Cc1ccc(C)c(-n2c(CNC(=O)c3ccc(S(=O)(=O)N(C)C)cc3)nnc2SCC(=O)Nc2nnc(C)s2)c1	3	0	-1	-5
CCCCCOc1ccc(N2C(=O)CSC2c2ccc(C(C)(C)C)cc2)cc1 (stereo not drawn)	-4	1	0	-5
O=C(NCCCN1CCc2ccccc2C1)Nc1ccc(Br)cc1	-10	3.1*	0	-15
O=C(c1cc2n(n1)C(C(F)(F)F)CC(c1ccc(Cl)c(Cl)c1)N2)N1CCN(Cc2ccccc2)CC1 (stereo not drawn)	8	0	-1	-2
CCOC(=O)c1c(N)sc(C(=O)Nc2ccc3c(c2)OCO3)c1C	18	0	-7	79*
COc1cc(C(=O)NNc2cc(=O)n(C)c(=O)n2C)cc(OC)c1OC	1	0	0	0
C/C(=N/NC(=O)c1ccccc1O)c1ccc2ccccc2c1	15	0	0	-21
